In PubChem BioAssay (NCATS) one finds outcome and Potency data, which are given here for 35 compounds.

Each structure is given as a SMILES string. Inconclusive results are not listed. Entries that show only a call come without a potency. Calls of active or inactive are those of the source. Calls come from the whole dose curve; as a rule, active = well fitted curve in the direction sought with a large enough effect; inconclusive = small, poorly fitted or top-dose-only effect, or another doubt; inactive = no such curve, though single readings can be large; an effect the other way counts as inactive or inconclusive.

Experiment [1] has as its target Protein phosphatase 1D (Homo sapiens) (UniProt O15297). Put plainly: Rhodamine-PBP qHTS Assay for Modulators of WT P53-Induced Phosphatase 1 (WIP1) (AID 1347425). The following applies: recombinant WIP1, Rhodamine-PBP phosphate fluorescence, real-time; series mostly up to 57.5 µM. The method, boiled down: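 Steps: enzyme with Rh-PBP sensor and compounds, room-temperature incubation of 1 hr, baseline read, addition of VEPPL-pS-QETFS (10 uM final), kinetic fluorescence reads at 525/598 nm. Activity equals final minus baseline signal.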

The nature of experiment [2]: Validation qHTS assay for inhibitors of Activation Induced Cytidine Deaminase (AID): UDG Counterscreen signal (AID 1347427). The following applies: biochemical UDG counterscreen, fluorescence signal; series mostly up to 115 µM. The method, boiled down: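 Fluorescence at 560 nm excitation, 665 nm emission reports UDG signal after 250 mM NaOH (2x) addition and 30 min. Enzymes (AID 1 uM, UDG 2 U/mL, at 4/3x) preincubated 10 min with compound, then 4 h with 4x 250 nM DJC20/DJC23 substrate at room temperature.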
On the technique in general: qHTS replaces the single test concentration by a dilution series.

Experiment [3] deals with Single-stranded DNA cytosine deaminase (Homo sapiens) (UniProt Q9GZX7). Put plainly: Validation qHTS assay for inhibitors of Activation Induced Cytidine Deaminase (AID): AID signal (AID 1347429). The settings on record: Recombinant AID, FRET ssDNA deamination with UDG, fluorescence; series mostly up to 115 µM. The gist of the method:
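Compounds (final up to 114 uM) preincubated with AID plus UDG; 250 nM DJC20/DJC23 substrate mix (4x stock) added, 4 hr at room temperature, then NaOH, 30 min. Read 1 fluorescence at 540 nm excitation, 590 nm emission.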

In experiment [4] the target is Calcium and integrin-binding protein 1 (Homo sapiens) (UniProt Q99828). The experiment is described as follows: Validation qHTS for Identification of Calcium Integrin Binding protein 1 (CIB1) Competitor (AID 1508618). The following applies: CIB1-GST / FITC-alphaIIb peptide fluorescence polarization; series mostly up to 114 µM. The gist of the method: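 In this qHTS validation, the LOPAC set (up to 114 uM) was tested for blocking CIB1 binding to a fluorescein-tagged alphaIIb peptide, with FP detection at 480/540 nm.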
Calcium and integrin-binding protein 1 (Homo sapiens), sequence (Q99828 whole entry, looked up): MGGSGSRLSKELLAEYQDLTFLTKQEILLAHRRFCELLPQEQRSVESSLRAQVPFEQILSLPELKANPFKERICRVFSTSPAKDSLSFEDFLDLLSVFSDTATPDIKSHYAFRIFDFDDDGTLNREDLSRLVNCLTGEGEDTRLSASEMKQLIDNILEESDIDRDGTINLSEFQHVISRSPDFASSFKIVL

The nature of experiment [5]: Primary qHTS for small molecule stabilizers of the endoplasmic reticulum resident proteome: Secreted ER Calcium Modulated Protein (SERCaMP) assay (AID 1508630). The settings on record: SH-SY5Y GLuc-SERCaMP (Gaussia luciferase released on ER calcium loss) secretion, thapsigargin, luminescence; series mostly up to 38.4 µM. The gist of the method:
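The SH-SY5Y reporter protocol was run at 3 concentrations up to 38.3 uM (primary) or 11 concentrations (follow-up): 16 h compound, 100 nM thapsigargin for 4 h, then extracellular luciferase luminescence.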

A short description of experiment [6]: Primary qHTS for inhibitors of La Crosse Virus (LACV) - induced cell death in SH-SY5Y cells (AID 1508616).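 Note: top concentration of the series differs between compounds; higher means more rescue of cells from virus-induced death.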 The following applies: SH-SY5Y LACV cytopathicity rescue, ATP luminescence, 6 d; series mostly up to 4.29 µM. The method, boiled down: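 Rescue of virus-induced death was read as ATPLite luminescence after 6 days at 37C, scaled between DMSO wells with LACV and without virus. Cells were SH-SY5Y, 6000/well, infected at 0.01 MOI after compound addition.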

Experiment [7] has as its target Calcium and integrin-binding protein 1 (Homo sapiens) (UniProt Q99828). The experiment is described as follows: Primary qHTS for Identification of Calcium Integrin Binding Protein 1 (CIB1) Competitor (AID 1508620). Note: top concentration of the series differs between compounds. The settings on record: CIB1-GST / FITC-alphaIIb peptide fluorescence polarization; series mostly up to 114 µM. The method, boiled down: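 CIB1-GST (1 uM final) and compound incubated 15 min at room temperature before adding FITC-alphaIIb peptide tracer (100 nM final). Competition for binding read by fluorescence polarization (ex 480, em 540) after another 15 min at room temperature.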

Single-stranded DNA cytosine deaminase (Homo sapiens), sequence (Q9GZX7 whole entry, looked up): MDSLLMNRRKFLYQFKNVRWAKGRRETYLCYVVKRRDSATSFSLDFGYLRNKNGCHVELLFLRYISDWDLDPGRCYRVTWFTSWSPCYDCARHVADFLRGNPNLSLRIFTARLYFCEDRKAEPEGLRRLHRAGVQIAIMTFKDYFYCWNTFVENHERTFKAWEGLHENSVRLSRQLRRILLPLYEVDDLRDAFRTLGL
Protein phosphatase 1D (Homo sapiens), sequence (O15297 whole entry, looked up): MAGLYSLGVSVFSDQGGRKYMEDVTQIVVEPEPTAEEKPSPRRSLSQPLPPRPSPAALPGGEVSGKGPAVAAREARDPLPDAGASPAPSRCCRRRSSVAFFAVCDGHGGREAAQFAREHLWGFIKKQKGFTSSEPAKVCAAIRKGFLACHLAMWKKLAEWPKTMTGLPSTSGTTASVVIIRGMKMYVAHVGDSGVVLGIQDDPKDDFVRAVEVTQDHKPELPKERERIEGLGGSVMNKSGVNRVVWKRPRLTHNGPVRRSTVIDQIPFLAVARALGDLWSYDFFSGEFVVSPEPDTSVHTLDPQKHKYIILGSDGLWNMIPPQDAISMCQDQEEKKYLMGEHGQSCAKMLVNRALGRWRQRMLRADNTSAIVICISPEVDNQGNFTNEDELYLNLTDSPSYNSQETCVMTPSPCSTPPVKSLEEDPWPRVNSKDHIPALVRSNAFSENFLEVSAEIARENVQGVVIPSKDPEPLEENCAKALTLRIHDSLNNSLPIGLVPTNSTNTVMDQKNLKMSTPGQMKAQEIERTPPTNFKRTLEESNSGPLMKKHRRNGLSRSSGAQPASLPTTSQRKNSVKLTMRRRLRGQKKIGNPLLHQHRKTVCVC

Regarding `CN[C@H]1CC[C@@H](c2ccc(Cl)c(Cl)c2)c2ccccc21`, the result in experiment [1], in experiment [2], in experiment [3], in experiment [4] and in experiment [5] was inactive.

With `NCCCC(=O)O`, the compound was classed as inactive in experiment [2], in experiment [3] and in experiment [5].

On to `Oc1cccc(-c2c3nc(c(-c4cccc(O)c4)c4ccc([nH]4)c(-c4cccc(O)c4)c4nc(c(-c5cccc(O)c5)c5ccc2[nH]5)CC4)C=C3)c1`, for which the compound was called inactive in experiment [6].

As for `Cc1ccc(N2CCN(S(=O)(=O)N3CCCCC3)CC2)c(C)c1`, the Potency result in experiment [7] is “inactive”.

With `C=C1C(=O)O[C@@H]2C[C@@]3(C)C[C@@H](O)C[C@H](C)C3=C[C@H]12`, in experiment [7], the Potency result is “inactive”.

Regarding `CC(C)(CNC(=O)c1cccc(-c2noc(C(F)(F)F)n2)c1)c1coc(-c2ccccc2)n1`, the Potency result in experiment [7] is “inactive”.

In the case of `Cc1[nH]c2ccccc2c1CCNC(=O)c1cccs1`, the Potency entry in experiment [7] is “inactive”.

Take `C[C@@]12C(=O)N(c3ccc(C(=O)Nc4cccc5cccnc45)cc3)C(=O)[C@@H]1[C@@H]1C=C[C@H]2C1`: the Potency result in experiment [7] is “inactive”.

For `COC(=O)C[C@H]1C(C)(C)[C@H](OC(=O)c2ccccc2)C2CC3=C4CC(=O)O[C@@H](c5ccoc5)[C@]4(C)CCC3[C@@]1(C)C2=O` (stereo partly specified), in experiment [7], the Potency result is “inactive”.

Consider `Cc1ccc(C)c(-c2cc(C(F)(F)F)nn2-c2ccc(S(N)(=O)=O)cc2)c1`, for which, in experiment [7], the Potency result was “inactive”.

For `CC1CCCC(O)CCC/C=C/c2cc(OS(=O)(=O)O)cc(O)c2C(=O)O1` (stereo unspecified), the Potency result in experiment [7] is “inactive”.

For the compound `CC(C)(O)c1ccc2c(c1)ncn2-c1cccc(-c2ccccc2C#N)c1`, the Potency result in experiment [7] was “inactive”.

Regarding `C/C(=C\CCC(C)C1=CCC2(C)OC3=C(CC12)C(=O)C(O)CC3)CO` (stereo unspecified), the Potency result in experiment [7] is “inactive”.

`C=C1C(=O)OC2/C=C(\C)CC3C=C(CC/C=C(\C)CCC12)C(=O)O3` (stereo unspecified): in experiment [7], the Potency result was “inactive”.

Regarding `CN1CC[C@@H](c2c(O)cc(O)c3c(=O)cc(-c4ccc(C(F)(F)F)cc4Cl)oc23)[C@@H]1CO`, the Potency entry in experiment [7] is “inactive”.

For `C=C(C)[C@@H]1CC[C@]2(C(=O)O)CC[C@]3(C(=O)O)[C@H](CCC4[C@@]5(C)CCC(=O)C(C)(C)C5CC[C@]43C)C12` (stereo partly specified), the Potency result in experiment [7] is “inactive”.

Regarding `CN1CCN(C2CCN(C(=O)Nc3cc(Oc4ccc(NC(=O)C5(C(=O)Nc6ccc(F)cc6)CC5)c(F)c4)ccn3)CC2)CC1`, the Potency result in experiment [7] was “inactive”.

Consider `CC[C@@H](Nc1c(Nc2cccc(C(=O)N(C)C)c2O)c(=O)c1=O)c1cc(C(C)C)co1`, for which the Potency result in experiment [7] is “inactive”.

For `CCCCCCCCC(=O)N[C@H](CN1CCCC1)[C@H](O)c1ccc2c(c1)OCCO2`, in experiment [7], the Potency entry is “inactive”.

Turning to `COc1ccc(-c2c(C)nn3c(NCCN4CCOCC4)cc(C)nc23)cc1OC`, in experiment [7], the Potency entry is “inactive”.

In the case of `CC(=O)c1c(C)cc2cccc(O)c2c1O[C@@H]1O[C@H](CO)[C@@H](O)[C@H](O)[C@H]1O`, in experiment [7], the Potency entry was “inactive”.

As to `CC(OC1OCCN(Cc2n[nH]c(=O)[nH]2)C1c1ccc(F)cc1)c1cc(C(F)(F)F)cc(C(F)(F)F)c1` (stereo unspecified), in experiment [7], the Potency result was “inactive”.

In the case of `CN(C)N(C)C(=O)[C@@]1(Cc2ccccc2)CCCN(C(=O)[C@@H](Cc2c[nH]c3ccccc23)NC(=O)C(C)(C)N)C1`, in experiment [7], the Potency result is “inactive”.

`CCc1c[nH]c2ncnc(N3CC[C@](N)(CNC(=O)c4ccc(F)cc4F)C3)c12`: in experiment [7], the Potency result is “inactive”.

On to `C=C(C)C(=O)OC1CC(CO)CCC/C(CO)=C/C2OC(=O)C(=C)C21` (stereo unspecified), for which the Potency entry in experiment [7] is “inactive”.

For `C=C1C(=O)O[C@@H]2C3C(=C(C)[C@@H](O)[C@@H](OC(=O)/C(=C/C)COC(C)=O)[C@@H]12)C(=O)[C@H]1O[C@@]31C` (stereo partly specified), the Potency entry in experiment [7] is “inactive”.

With `CC(=O)C1=CCC2C3CC=C4CC(O)CC(O)C4(C)C3C(O)CC12C` (stereo unspecified), the Potency result in experiment [7] was “inactive”.

Consider `Cn1ncnc1[C@H]1c2n[nH]c(=O)c3cc(F)cc(c23)N[C@@H]1c1ccc(F)cc1`, for which, in experiment [7], the Potency entry was “inactive”.

For the compound `O=C1Nc2ccccc2-c2nc3ccccc3c(=O)n2-c2c(O)cccc21`, the Potency result in experiment [7] was “inactive”.

Take `CC(C)C(C)C(O)C1CC23CC(=O)C4(O)C(=C2CCC3C1C)C=CC1(O)CC(O)CCC14C` (stereo unspecified): the Potency entry in experiment [7] is “inactive”.

With `COc1ccc(C2=NC(c3ccc(Cl)cc3)C(c3ccc(Cl)cc3)N2C(=O)N2CCNC(=O)C2)c(OC(C)C)c1` (stereo unspecified), the Potency result in experiment [7] is “inactive”.

Turning to `C=C(CCC1C(C)(O)CCC2C(C)(C)C(O)CCC12C)C(O)CO` (stereo unspecified), the Potency result in experiment [7] is “inactive”.

For the compound `O=C(COc1ccc(C(=O)c2ccccc2)cc1)NC1CCN(Cc2ccccc2)CC1`, in experiment [7], the Potency result is “inactive”.

Turning to `COc1ccc(CCO[C@@H]2O[C@H](CO[C@H]3OC[C@](O)(CO)[C@H]3O)[C@@H](OC(=O)/C=C/c3ccc(O)c(O)c3)[C@H](O[C@@H]3O[C@@H](C)[C@H](O)[C@@H](O)[C@H]3O)[C@H]2O)cc1OC`, the Potency entry in experiment [7] was “inactive”.

In the case of `CC(C)C[C@@H]1NC(=O)[C@@H](Cc2ccccc2)NC(=O)C(CCCCCC(=O)C2CO2)NC(=O)[C@@H]2CCCCN2C1=O` (stereo partly specified), the Potency result in experiment [7] is “inactive”.
